Data on 12 sequences can be found in publication PMC8384837, “Expanding the binding specificity for RNA recognition by a PUF domain”.

Numbering of substitutions follows the chain as printed.

Common to all, as to experiment: yeast three-hybrid, YBZ-1, SC-Leu-His + 0.5 mM 3-AT, 4 days
Holding throughout (settings): tags: N-Gal4 AD-HA kept; label: inside an RPR1-promoter hybrid RNA with tandem MS2 sites; ssRNA

One assay has as its target PUM1 PUF domain R4-SNI (Homo sapiens, UniProt Q14671 828-1176, N971S;H972N;Q975I). In outline: (§1)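 Sequencing with Illumina followed PCR amplification of the repeat regions from transformants grown four days on SC-Leu (input) or SC-Leu-His + 0.5 mM 3-AT (selection). The transformants were strain YBZ-1 with a LexA–MS2 coat fusion and a HIS3 reporter, carrying Pumilio-1 PUF domain libraries and matching RNA elements. The interaction score is the log change in variant frequency from input to selection, computed in log2 with a pseudocount of 1 for absent variants.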

The next assay addresses PUM1 PUF domain R4-SPY (Homo sapiens, UniProt Q14671 828-1176, N971S;H972P;Q975Y). In outline: as §1
In another assay the target is PUM1 PUF domain R5-HCR (Homo sapiens, UniProt Q14671 828-1176, C1007H;R1008C;Q1011R). The method, boiled down: as §1
A further assay addresses PUM1 PUF domain R5-MYG (Homo sapiens, UniProt Q14671 828-1176, C1007M;R1008Y;Q1011G). The method, boiled down: as §1
Another assay addresses PUM1 PUF domain R5-QRD (Homo sapiens, UniProt Q14671 828-1176, C1007Q;Q1011D). The method, boiled down:
as §1

A further assay concerns the target PUM1 PUF domain R5-LFR (Homo sapiens, UniProt Q14671 828-1176, C1007L;R1008F;Q1011R). In outline:
as §1

Another assay concerns the target T1, PUM1 PUF domain R6-CFK (Homo sapiens, UniProt Q14671 828-1176, N1043C;Y1044F;Q1047K).
T1 sequence: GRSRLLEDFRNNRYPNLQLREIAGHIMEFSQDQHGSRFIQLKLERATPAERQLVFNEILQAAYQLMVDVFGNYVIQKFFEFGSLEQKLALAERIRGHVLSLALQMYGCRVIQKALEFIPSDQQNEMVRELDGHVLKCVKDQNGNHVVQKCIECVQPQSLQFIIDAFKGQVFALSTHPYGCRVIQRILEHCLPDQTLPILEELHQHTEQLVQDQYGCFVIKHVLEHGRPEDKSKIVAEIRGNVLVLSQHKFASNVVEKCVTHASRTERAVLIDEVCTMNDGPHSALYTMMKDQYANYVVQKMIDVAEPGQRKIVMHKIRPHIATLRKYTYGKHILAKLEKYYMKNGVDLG
In outline:
as §1

The next assay deals with PUM1 PUF domain R4-ALC (Homo sapiens, UniProt Q14671 828-1176, N971A;H972L;Q975C). In outline:
as §1

A further assay deals with PUM1 PUF domain R3-VRL (Homo sapiens, UniProt Q14671 828-1176, C935V;Q939L). In outline: as §1
In another assay the target is T2, PUM1 PUF domain R6-QWS (Homo sapiens, UniProt Q14671 828-1176, N1043Q;Y1044W;Q1047S).
T2 sequence: T1 sequence with C216Q, F217W, K220S
The method, boiled down:
as §1

In the next assay the target is PUM1 PUF domain R4-YRC (Homo sapiens, UniProt Q14671 828-1176, N971Y;H972R;Q975C). The method, boiled down: as §1
The target of a further assay is PUM1 PUF domain R4-SIG (Homo sapiens, UniProt Q14671 828-1176, N971S;H972I;Q975G). In outline: as §1
A further assay has as its target PUM1 PUF domain R3-RSG (Homo sapiens, UniProt Q14671 828-1176, C935R;R936S;Q939G). The method, boiled down:
as §1

For a further assay, the target named is PUM1 PUF domain R3-RDK (Homo sapiens, UniProt Q14671 828-1176, C935R;R936D;Q939K). In outline: as §1
The next assay concerns the target PUM1 PUF domain R3-HRR (Homo sapiens, UniProt Q14671 828-1176, C935H;Q939R). In outline: as §1
Another assay has as its target T3, PUM1 PUF domain R6-TFQ (Homo sapiens, UniProt Q14671 828-1176, N1043T;Y1044F).
T3 sequence: T1 sequence with C216T, K220Q
The method, boiled down:
as §1

Another assay has as its target PUM1 PUF domain R2-DWL (Homo sapiens, UniProt Q14671 828-1176, N899D;Y900W;Q903L). In outline: as §1
The target in another assay is PUM1 PUF domain R7-CHP (Homo sapiens, UniProt Q14671 828-1176, S1079C;N1080H;E1083P). The method, boiled down: as §1

For “GGCUAGAACUAGUGGAUCCCCCGGCGCCCGGCGGCUCGAGCCCGGGUAAGUGUACAUAGUCUGCAUGCCGCCGGGCGCCAUGCCUGCAGGUCGACUCUAGAAAACAUG”, in the assay with PUM1 PUF domain R4-SNI, the binding signal was 2.5 log2 enrichment (interaction score).
Regarding “GGCUAGAACUAGUGGAUCCCCCGGCGCCCGGCGGCUCGAGCCCGGGUAAGUGUAUAUAGUCUGCAUGCCGCCGGGCGCCAUGCCUGCAGGUCGACUCUAGAAAACAUG”, the values for the binding signal with PUM1 PUF domain R4-SNI and with PUM1 PUF domain R4-SPY were 3.45 log2 enrichment (interaction score) and 1.88 log2 enrichment (interaction score), respectively.
Regarding “GGCUAGAACUAGUGGAUCCCCCGGCGCCCGGCGGCUCGAGCCCGGGUAAGUGUCAAUAGUCUGCAUGCCGCCGGGCGCCAUGCCUGCAGGUCGACUCUAGAAAACAUG”, the binding signal with PUM1 PUF domain R5-HCR was 2.3 log2 enrichment (interaction score).
Regarding “GGCUAGAACUAGUGGAUCCCCCGGCGCCCGGCGGCUCGAGCCCGGGUAAGUGUUAAUAGUCUGCAUGCCGCCGGGCGCCAUGCCUGCAGGUCGACUCUAGAAAACAUG”, the binding signal in the assay with PUM1 PUF domain R5-HCR was 2.43 log2 enrichment (interaction score); with PUM1 PUF domain R5-MYG, 3.99 log2 enrichment (interaction score).
With “GGCUAGAACUAGUGGAUCCCCCGGCGCCCGGCGGCUCGAGCCCGGGUAAGUGUGAAUAGUCUGCAUGCCGCCGGGCGCCAUGCCUGCAGGUCGACUCUAGAAAACAUG”, the binding signal in the assay with PUM1 PUF domain R5-QRD is 5.16 log2 enrichment (interaction score).
Take “GGCUAGAACUAGUGGAUCCCCCGGCGCCCGGCGGCUCGAGCCCGGGUAAGUGUAAAUAGUCUGCAUGCCGCCGGGCGCCAUGCCUGCAGGUCGACUCUAGAAAACAUG”: the binding signal with PUM1 PUF domain R5-LFR was 2.2 log2 enrichment (interaction score); in the assay with PUM1 PUF domain R6-CFK it was 3.27 log2 enrichment (interaction score); in the assay with PUM1 PUF domain R4-ALC, 3.15 log2 enrichment (interaction score); in the assay with PUM1 PUF domain R4-SPY, 3.88 log2 enrichment (interaction score); with PUM1 PUF domain R3-VRL, 3.56 log2 enrichment (interaction score); in the assay with PUM1 PUF domain R6-QWS, 3.91 log2 enrichment (interaction score). In addition, the binding signal with PUM1 PUF domain R5-MYG was 1.26 log2 enrichment (interaction score); with PUM1 PUF domain R4-YRC, 4.13 log2 enrichment (interaction score); with PUM1 PUF domain R4-SIG, 3.64 log2 enrichment (interaction score).
“GGCUAGAACUAGUGGAUCCCCCGGCGCCCGGCGGCUCGAGCCCGGGUAAGUGUAAUUAGUCUGCAUGCCGCCGGGCGCCAUGCCUGCAGGUCGACUCUAGAAAACAUG”: the results for the binding signal with PUM1 PUF domain R3-RSG, with PUM1 PUF domain R3-RDK and in the assay with PUM1 PUF domain R3-HRR were 3.59 log2 enrichment (interaction score), 2.64 log2 enrichment (interaction score) and 0.15 log2 enrichment (interaction score), respectively.
Consider “GGCUAGAACUAGUGGAUCCCCCGGCGCCCGGCGGCUCGAGCCCGGGUAAGUGUAAGUAGUCUGCAUGCCGCCGGGCGCCAUGCCUGCAGGUCGACUCUAGAAAACAUG”, for which the binding signal is 1.02 log2 enrichment (interaction score) in the assay with PUM1 PUF domain R3-RSG and 2.66 log2 enrichment (interaction score) in the assay with PUM1 PUF domain R3-HRR.
Regarding “GGCUAGAACUAGUGGAUCCCCCGGCGCCCGGCGGCUCGAGCCCGGGUAAGUGAAAAUAGUCUGCAUGCCGCCGGGCGCCAUGCCUGCAGGUCGACUCUAGAAAACAUG”, the binding signal in the assay with PUM1 PUF domain R6-TFQ is 6.64 log2 enrichment (interaction score).
Take “GGCUAGAACUAGUGGAUCCCCCGGCGCCCGGCGGCUCGAGCCCGGGUAAGUGUAAAAAGUCUGCAUGCCGCCGGGCGCCAUGCCUGCAGGUCGACUCUAGAAAACAUG”: the binding signal with PUM1 PUF domain R2-DWL is 6.44 log2 enrichment (interaction score).
On to “GGCUAGAACUAGUGGAUCCCCCGGCGCCCGGCGGCUCGAGCCCGGGUAAGUGGAAAUAGUCUGCAUGCCGCCGGGCGCCAUGCCUGCAGGUCGACUCUAGAAAACAUG”, for which, in the assay with PUM1 PUF domain R6-QWS, the binding signal is 3.82 log2 enrichment (interaction score).
For the sequence “GGCUAGAACUAGUGGAUCCCCCGGCGCCCGGCGGCUCGAGCCCGGGUAAGUCUAAAUAGUCUGCAUGCCGCCGGGCGCCAUGCCUGCAGGUCGACUCUAGAAAACAUG”, the binding signal with PUM1 PUF domain R7-CHP is 2.32 log2 enrichment (interaction score).
